Some test systems named below: T-47D breast; BT-549 breast; MDA-MB-435 melanoma; SW-620 colon; MCF7 breast; HCT-116 colon; HCC-2998 colon; KM12 colon.
What all share (test): NCI-60 one-dose screen, 48 h (100 = growth as untreated, 0 = no growth, -100 = all killed)
Details in all cases: 10 µM unless noted

Molecules are shown by their SMILES. Values joined by “and” are separate entries in the source; they are usually repeats but may differ in a detail not shown here. Equal entries are not always repeated. This is part of a sample that, as a whole, favours compounds with a hit. Of some 83,000 tested, about 20% had one in any assay.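 Treatment: one concentration, 48 hours, 96-well format. Scoring: percent growth, with anything below 10 considered active.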 Unmarked numbers belong to inactive results. Active and inactive are the calls of the source.

For `COC(=O)/C=C1/SC(N2N=C(c3cccs3)CC2c2ccc(F)cc2)=NC1=O` (stereo not given), the growth is 38.9% in the experiment with T-47D breast; 66.1% in the experiment on BT-549 breast; 43.2% in the experiment on MDA-MB-435 melanoma; 3.45% (active) with SW-620 colon; 10.1% in the experiment on MCF7 breast; -15.3% (active) in the experiment with HCT-116 colon. Also, the growth in the experiment with HCC-2998 colon was 33.7%; in the experiment on KM12 colon, 30.5%.
On to `O/N=C(/c1ccccc1)c1ccc2c3c(cccc13)CC2`, for which the growth with T-47D breast is 85.9% and 93.8%; in the experiment with BT-549 breast, 84.6% and 106%; with MDA-MB-435 melanoma, 47.3% and 37.8%; in the experiment with SW-620 colon it was 91.2% and 84%; in the experiment with MCF7 breast it was 85.8% and 82.6%; in the experiment on HCT-116 colon, 83.7% and 92.1%. The growth with HCC-2998 colon was 101% and 97.8%; in the experiment on KM12 colon, 86.4% and 78.4%.
With `O=C1C(N2CCOCC2)=C(I)C(=O)c2ncccc21`, the growth was 53.7% in the experiment on T-47D breast; 87.1% with BT-549 breast; -69.4% (active) with MDA-MB-435 melanoma; 69.2% in the experiment on SW-620 colon; 41.3% in the experiment on MCF7 breast; 49.4% in the experiment on HCT-116 colon. The values for the growth in the experiment on HCC-2998 colon and with KM12 colon were 86.8% and 91.8%, respectively.
With `Cc1ccc(-c2nc(SCC(=O)c3ccc(C#N)cc3)[nH]c(=O)c2C#N)cc1`, the growth in the experiment on T-47D breast is 100%; with BT-549 breast it was 101%; in the experiment with MDA-MB-435 melanoma, 106%; in the experiment on SW-620 colon, 112%; with MCF7 breast it was 96.5%; in the experiment with HCT-116 colon it was 88.9%. For the same molecule, the figures for the growth in the experiment on HCC-2998 colon and in the experiment with KM12 colon were 107% and 93.6%, respectively.
Consider `COC(=O)c1nc(-c2ccc(C)cc2)oc1S(=O)(=O)c1ccc(Cl)cc1`, for which the growth in the experiment on T-47D breast was 88.6%; with BT-549 breast it was 83.4%; in the experiment with MDA-MB-435 melanoma, 107%; in the experiment with SW-620 colon, 80%; in the experiment with MCF7 breast it was 89.8%; in the experiment with HCT-116 colon, 77.7%. The growth was 112% in the experiment with HCC-2998 colon and 116% in the experiment on KM12 colon.
In the case of `Cc1c(C(C)(C)O)cn2ncnc(Oc3ccc(NC(=O)Nc4ccc(Cl)c(C(F)(F)F)c4)cc3)c12`, the growth with T-47D breast is 21.8%; with BT-549 breast, 58%; in the experiment on MDA-MB-435 melanoma, 37.4%; in the experiment on SW-620 colon, 62%; in the experiment on MCF7 breast it was 25.2%; with HCT-116 colon, 28.6%. Also, the growth is 85.7% in the experiment on HCC-2998 colon and 24.8% with KM12 colon.
Take `CCCO/N=C/c1ccccn1`: the growth with T-47D breast was 107% and 93.9%; in the experiment with BT-549 breast, 90.8%; with MDA-MB-435 melanoma it was 107% and 105%; with SW-620 colon, 102% and 110%; in the experiment on MCF7 breast, 89.2% and 92.4%; with HCT-116 colon, 102%. Moreover, the growth was 110% and 105% with HCC-2998 colon; 101% and 103% in the experiment on KM12 colon.
For `NC(=O)c1c(NC(=O)/C=C/c2cccs2)sc2c1CCC(=O)C2`, the growth is 16.2% in the experiment with T-47D breast; 20.1% with BT-549 breast; 14.2% in the experiment on MDA-MB-435 melanoma; 15.1% in the experiment with SW-620 colon; 14.1% in the experiment with MCF7 breast; 8.1% (active) in the experiment on HCT-116 colon. Further, the growth in the experiment on HCC-2998 colon is 85.2%; in the experiment with KM12 colon it was 14.8%.
As for `COc1ccc(N2CCN(S(=O)(=O)c3oc(-c4ccccc4)nc3C#N)CC2)cc1`, the growth with T-47D breast is 73.1%; in the experiment on BT-549 breast, 77.5%; with MDA-MB-435 melanoma, 65.2%; in the experiment on SW-620 colon it was 7.02% (active); in the experiment on MCF7 breast, 31.2%; in the experiment with HCT-116 colon it was 15.4%. Also, the results for the growth in the experiment with HCC-2998 colon and with KM12 colon were 100% and 104%, respectively.
For `CCOC(=O)c1nnn(Cc2cc(=O)oc3c2ccc2ccccc23)c1C`, the growth is 93.9% with T-47D breast; 108% in the experiment with BT-549 breast; 105% in the experiment on MDA-MB-435 melanoma; 107% in the experiment on SW-620 colon; 92% in the experiment with MCF7 breast; 89.3% in the experiment with HCT-116 colon. Moreover, the figures for the growth in the experiment with HCC-2998 colon and in the experiment with KM12 colon were 106% and 104%, respectively.
Take `Cc1ccc2nc3ccccc3c(NCc3ccc(Cl)cc3)c2c1`: the growth is 57.9% in the experiment with T-47D breast; 75.6% in the experiment on BT-549 breast; 70.3% in the experiment on MDA-MB-435 melanoma; 32.1% in the experiment on SW-620 colon; -20.8% (active) in the experiment on MCF7 breast; 14.7% in the experiment on HCT-116 colon. For the same molecule, the growth was -79% (active) in the experiment on HCC-2998 colon and 77.1% in the experiment with KM12 colon.
On to `OCCN1CCN(c2cc(-c3cccc(OC(F)(F)F)c3)nc3ccc(N4CCCC4)cc23)CC1`, for which the growth in the experiment on T-47D breast was 32.2%; with BT-549 breast, 80.5%; in the experiment with MDA-MB-435 melanoma, 29.7%; with SW-620 colon it was 2.96% (active); in the experiment with MCF7 breast, 17.5%; in the experiment on HCT-116 colon, 15.6%. The growth with HCC-2998 colon is 22.9%; in the experiment with KM12 colon, 23.4%.
For the molecule `COCCn1cc(-c2csc(-c3cn(C)c4ccc(F)cc34)n2)c2cccnc21`, the growth in the experiment with T-47D breast was 25.2%; in the experiment on BT-549 breast, 63.8%; with MDA-MB-435 melanoma, 40.8%; in the experiment with SW-620 colon, 37.6%; in the experiment with MCF7 breast it was 25.9%; in the experiment on HCT-116 colon, 75.5%. In addition, the growth is 49.6% in the experiment with HCC-2998 colon and 40% in the experiment with KM12 colon.
For `C=CCNC(=O)Cc1c(-c2ccc(OC)cc2)oc2c(OC)c3c(c(OC)c12)OCO3`, the growth is 101% in the experiment with T-47D breast; 100% in the experiment with BT-549 breast; 103% in the experiment with MDA-MB-435 melanoma; 103% in the experiment with SW-620 colon; 83.9% in the experiment on MCF7 breast; 92.8% in the experiment on HCT-116 colon. Moreover, the growth with HCC-2998 colon was 116%; in the experiment with KM12 colon it was 96.2%.
`CCN(CC)/C([O-])=c1\cccc\c1=C1\N=C(c2ccccc2)N=C1[n+]1ccc(-c2ccccc2)cc1`: the growth with T-47D breast is 90.5%; in the experiment on BT-549 breast, 93.3%; with MDA-MB-435 melanoma it was 96.8%; in the experiment with SW-620 colon it was 91.6%; with MCF7 breast it was 93%; with HCT-116 colon, 97%. Further, the growth in the experiment with HCC-2998 colon was 93.3%; in the experiment with KM12 colon, 96.3%.
